# Screens deposited in PubChem BioAssay by National Center for Advancing Translational Sciences (NCATS).
# GPT2 inhibitor – Primary qHTS assay for inhibitors of Glutamate pyruvate transaminase 2 (GPT2); Potency, µM (series often up to 57.7 µM), for the others: at the highest dose activity change, negative = inhibition, most hits filed as inhibitors; Recombinant GPT2, coupled pyruvate oxidase/HRP Amplex Red fluorescence; 100,000 tested, 0.25% active; further: nearly all actives have a fitted effect of over 60% in size
#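 GPT2 10ng/uL, a-KG 250uM, L-Ala 2mM, HEPES pH7.5 + 0.0001% Tween; 30 min RT. Then Amplex mix (PO/HRP/ThPP), 30 min RT dark, fluorescence. AOA 50uM used as positive control.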
# Luciferase inh – Firefly luciferase inhibition profiling of diverse chemical library using quantitative high-throughput screening; Luciferin 4-monooxygenase (Photinus pyralis), P08659; purified P. pyralis luciferase, luminescence, biochemical; Potency, µM (series often up to 115 µM), most hits filed as inhibitors; 76,000 tested, 2.5% active; further: nearly all actives have a fitted effect of over 65% in size
# Target sequence (P08659 whole entry, looked up): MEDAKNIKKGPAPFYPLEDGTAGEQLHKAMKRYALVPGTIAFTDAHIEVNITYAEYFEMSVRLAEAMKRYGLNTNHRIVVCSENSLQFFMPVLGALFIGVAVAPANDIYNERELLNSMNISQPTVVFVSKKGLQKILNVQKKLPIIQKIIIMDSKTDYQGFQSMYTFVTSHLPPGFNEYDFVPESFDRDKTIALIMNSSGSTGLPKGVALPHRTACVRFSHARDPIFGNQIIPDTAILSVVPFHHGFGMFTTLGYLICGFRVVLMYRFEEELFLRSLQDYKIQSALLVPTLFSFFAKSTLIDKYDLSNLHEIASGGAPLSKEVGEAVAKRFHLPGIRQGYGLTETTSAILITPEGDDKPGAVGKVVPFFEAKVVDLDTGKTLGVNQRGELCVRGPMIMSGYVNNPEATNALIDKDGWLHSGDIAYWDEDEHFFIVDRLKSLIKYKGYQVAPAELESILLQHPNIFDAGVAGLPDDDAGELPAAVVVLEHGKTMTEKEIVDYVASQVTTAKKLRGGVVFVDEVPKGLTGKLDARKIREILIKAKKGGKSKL
#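 Purified 10nM P. pyralis luciferase with 10uM D-luciferin and 10uM ATP in 50mM Tris acetate pH 7.5, 10mM Mg acetate, 0.01% Tween-20, 0.05% BSA. qHTS titration; luminescence read by CCD imager.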
# hNpr1 antagonist – Natriuretic polypeptide receptor (hNpr1) antagonism - Primary qHTS; Atrial natriuretic peptide receptor 1 (Homo sapiens), P16066; HEK293 hNpr1 GloSensor cGMP, ANP-stimulated luminescence; Potency, µM (highest dose often 46.3 µM), inactives show top-dose activity change, negative = inhibition, most hits filed as inhibitors; 76,000 tested, 1.6% active; AID 1347048, 2019; calls by dose curve; further: nearly all actives have a fitted effect of over 60% in size
#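 Compound pre-incubated 30 min at room temperature on GloSensor-loaded HEK293 cells stably carrying hNpr1 and the pGS-40F cGMP biosensor. Stimulation uses hNppA at 0.1 nM final; luminescence is taken at baseline and 20 min post-agonist.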
# 3T3 cytotox – Cytotoxic Profiling in NIH 3T3 Cell Line of Diverse Libraries Using Quantitative High-Throughput Screening; 94,000 tested, 4.3% active; Potency, µM (top dose mostly 96.7 µM), without a hit: at the highest dose activity change, negative = cytotoxicity, usual class: inhibitors; NIH 3T3 viability, CellTiter-Glo ATP luminescence, 48-72 h; further: nearly all actives have a fitted effect of over 55% in size
#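 Cytotoxicity is measured as loss of cellular ATP: NIH 3T3 cells (400/well) are exposed to compound for 48 or 72 hr at 37 °C, then CellTiter-Glo luminescence is imaged after 10 min at room temperature.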
# HEK293 tox – Cytotoxic Profiling in HEK 293 Cell Line of Diverse Libraries Using Quantitative High-Throughput Screening; HEK 293 viability, ATP luminescence (CellTiter-Glo), 48-72 h; Potency, µM (series often up to 115 µM), for the others: at the top dose activity change, negative = cytotoxicity, most hits filed as inhibitors; 94,000 tested, 6.6% active; AID 1345083, 2018; further: nearly all actives have a fitted effect of over 60% in size
#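 Cytotoxicity was scored by loss of ATP-coupled luminescence (CellTiter-Glo) in HEK 293 cells. Compound treatment ran 48 or 72 hr at 37 degree Celsius, 5% CO2, 95% humidity.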
# An asterisk follows results filed as active; i = inactive; ? = inconclusive; nt = not tested or not shown; [ ] = dose if it differs, or a comment. Rows were chosen to be rich in hits. Some 10% of all compounds tested hit in one or more screens of this group. Unless noted, the call rests on the fitted dose curve; in most records, active means well fitted curve in the direction sought with a large enough effect; inconclusive means small, poorly fitted or top-dose-only effect, or another doubt; inactive means no such curve, though single readings can be large; an effect the other way counts as inactive or inconclusive. On the % scale 0 is the no-effect control and ±100 the full control effect; potency means the concentration at half of the fitted maximal effect.
SMILES,GPT2 inhibitor,Luciferase inh,hNpr1 antagonist,3T3 cytotox,HEK293 tox
Cn1ncc2c(C(=O)N3CCN(Cc4ccccc4)CC3)cc(-c3ccccc3C(F)(F)F)nc21,nt,nt,nt,?,45µM*
CCOC(=O)C1CCN(C(=O)CC(c2ccc(OC)c(OC)c2)c2c[nH]c3c(CC)cccc23)CC1 (configuration not stated),3%,i,3%,?,79µM*
Cc1ccc(C(=O)NCc2cccnc2Oc2ccccc2F)c(=O)n1C,-3%,i,3%,-12%,?
COc1ccccc1-c1ccc(CN2CCCCC2C(=O)NCc2ccccc2Cl)cc1 (configuration not stated),nt,nt,nt,28µM*,?
COc1ccc(-c2ccc3ncc(Nc4cccc(Cl)c4)n3n2)cn1,?,i,?,?,45µM*
O=C(NCCN1CCOCC1)c1noc(-c2ccccc2F)n1,i,i,-4%,-1%,3%
CCc1cccc(NC(=O)Cn2c(Nc3cc(C)cc(C)c3)nc(C)cc2=O)c1,1%,i,-2%,-14%,40µM*
CCC(C)(C)C(=O)NC1CCN(c2cnn(CC3CC3)c(=O)c2)CC1,?,i,0%,-24%,-9%
Cc1noc(C)c1-c1cnc2[nH]cc(CC(N)=O)c2c1,-27%[88.5 µM],i,-4%[70.6 µM],10µM*,?
O=C(Nc1cccc(C(F)(F)F)c1)N1C[C@@H](F)[C@@H](OCc2nc3ccccc3[nH]2)C1,i,i,-10%[70.6 µM],100µM*,100µM*
Cc1ccc(S(=O)(=O)N[C@H]2CO[C@H]3[C@@H]2OC[C@H]3O)cc1,i,i,1%[70.6 µM],0%[174 µM],1%[172 µM]
O=C(c1cccnc1OC1CCN(C(=O)C2CC2)C1)N1CCOCC1 (configuration not stated),i,i,-3%,i,0%
COc1ccc(-n2nc(C)c([C@@H]3C=C[C@@H](NCc4ccc(F)cc4)C3)c2C)cc1,-8%[88.5 µM],25µM*,?,32µM*,28µM*
C#CCNC(=O)C1CCN(c2nccc(Nc3ccccc3Cl)n2)CC1,4%,nt,nt,45µM*,?
O=C(NCc1cccc(Cl)c1)c1cn2cc(-c3ccc(C(F)(F)F)cc3)sc2n1,-7%,nt,nt,22µM*,45µM*
Cc1cccc(C)c1-c1nc(C(=O)NCCc2ccc(Cl)cc2)n2ccccc12,i,i,-5%,-27%,50µM*
CS(=O)(=O)N1CCC(Cc2ccc(C(=O)NCCN3CCOCC3)cc2)CC1,-4%,i,-1%,4%,i
CC(C)NC(=O)C[C@@H]1C[C@H]2O[C@H](CNC3CCOCC3)[C@@H](O)[C@H]2O1,1%[88.5 µM],i,-1%[70.6 µM],-1%[174 µM],i
CC(C)CNc1ccc2c(n1)C(C)(C(=O)NC1CC1)CN(Cc1ccccc1)C2 (configuration not stated),i,i,-14%[70.6 µM],?,63µM*
COc1ccc(S(=O)(=O)N2CCOC[C@H](Oc3ccc(C(F)(F)F)cn3)C2)cc1,0%[88.5 µM],i,?,?,100µM*
COc1ncc(-c2cnc3[nH]cc(CC(=O)N4CCOCC4)c3c2)cn1,-4%[88.5 µM],i,4%[70.6 µM],79µM*,-18%[172 µM]
O=C(c1nnc(COc2cc(F)cc(F)c2)n1-c1ccccc1)N1CCC[C@@H]1c1nc2ccccc2[nH]1,0%,i,0%,32µM*,?
COc1ccccc1-c1[nH]nc2ncc(-c3ccccc3)nc12,4%[88.5 µM],nt,nt,nt,nt
CCC(=O)N1CCN(c2nc3c(s2)CC(C(=O)Nc2ccc(F)cc2C)CC3)CC1 (configuration not stated),i,i,-16%,-16%,?
CCc1ccc(C(=O)N2CCC3(CC2)N=C(c2ccc(C)cc2)NO3)cc1,i,40µM*,?,-40%,?
SMILES,GPT2 inhibitor,Luciferase inh,hNpr1 antagonist,3T3 cytotox,HEK293 tox
Cc1cc(C)cc(NC(=O)N2[C@@H]3CC[C@H]2CC(NC(=O)c2ccc(F)cc2)C3)c1 (some centres not stated),0%,i,-6%,?,40µM*
O=C(c1cccc(Cl)c1)N1CCCC(C(=O)N2CCC(N3Cc4cccn4C3=O)CC2)C1 (configuration not stated),i,nt,nt,?,-26%
CCN1c2cc(C(=O)NCc3ccc(F)cc3F)ccc2C(=O)N2CCCCCC21 (configuration not stated),2%,i,-12%,?,?
COc1ccc(CN2CCC3(CC2)CN[S+](=O)([O-])c2ccccc2N3)cc1,i,i,0%,-23%,?
Cc1ccc(CN2CCc3nc(C(=O)Nc4cccnc4)oc3CC2)cc1,2%[88.5 µM],?,?,?,?
COc1ccc2[nH]c3c(c2c1)CCNC31CCN(C(=O)c2ccccc2F)CC1,-3%,i,4%,?,?
Cc1ccc(C2=NC3(CCN(C(=O)c4ccc(F)cc4F)CC3)ON2)cc1,i,?,-19%,-8%,-7%
COc1cc(OC)cc(C(=O)N2CCC(c3n[nH]c(=O)n3-c3ccc(C)cc3)CC2)c1,i,i,13%,25µM*,2%
COc1ccc(-c2cc(N3CCC(NC(=O)c4ccc(Cl)cc4)C3)n[nH]2)cc1 (configuration not stated),-15%,i,-13%,?,?
COc1ccccc1-c1cccc(CN2CCC(NC(=O)Cc3cccc(Cl)c3)CC2)c1,?,nt,nt,25µM*,?
Cc1cc(-c2nc(-c3c(C)noc3C)cc3cc(C)oc23)ccn1,2%[88.5 µM],i,-12%[70.6 µM],?,?
COc1ccc(Nc2ccnc(N3CCC(NC(=O)NC4CCCC4)CC3)n2)cc1,1%,nt,nt,?,?
CC1CCCN1C(=O)c1cn2cc(-c3cccc(Cl)c3)n(CC3CC3)c(=O)c2n1 (configuration not stated),2%,i,-9%,25µM*,?
COc1cccc(C(=O)N2CCC3(CC2)CC(c2cccc(C(F)(F)F)c2)=NO3)c1,nt,nt,nt,?,45µM*
CNC(=O)c1cccc(-c2cnc(Nc3ccc4c(c3)OCCO4)c3c2CCO3)c1,i,5.6µM*,?,?,79µM*
COc1ccc(S(=O)(=O)N[C@H]2C[C@@H](c3nc(-c4cnccn4)no3)N(C)C2)cc1,1%[88.5 µM],i,7%[70.6 µM],-8%[138 µM],-1%[172 µM]
COc1ncccc1-c1cnc2n[nH]c(-c3ccccc3)c2n1,3%[88.5 µM],i,-17%[70.6 µM],50µM*,71µM*
O=C(Cc1ccccn1)N1CCN(C(=O)c2cccc(-c3ccccn3)c2)CC1,i,nt,nt,-17%,-5%
